Experimental data from the supplement of paper PMC6555819.

What was measured:
Test in all cases: PBM binding z-score (relative to random genomic background probes); higher = stronger binding; sequences stand for … in GC…GCGATTGACAGCGTAGAATGAAGG
[1] = tested on: FXR:RXRa (NR concentration 270 nM, RXRa partner concentration 90 nM)
How it was run: (§1)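 Ligand-free nuclear receptor dimers were bound for 1 h to custom Agilent 4×180K protein-binding microarrays. Detection used antibodies against each partner (one per run). Binding z-scores rest on regression-normalized fluorescence, with random background probes as the reference.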

[2] = tested on: LXRa:RXRa (NR concentration 270 nM, RXRa partner concentration 90 nM)
How it was run: as §1

[3] = tested on: LXRa homodimer (NR concentration 270 nM)
How it was run: as §1

[4] = tested on: LXRb:RXRa (NR concentration 270 nM, RXRa partner concentration 90 nM)
How it was run: as §1

[5] = tested on: LXRb homodimer (NR concentration 270 nM)
How it was run: as §1

[6] = tested on: PPARg:RXRa (NR concentration 180 nM, RXRa partner concentration 90 nM)
How it was run: as §1

[7] = tested on: PPARg:RXRa 270nM:90nM, anti-RXR (NR concentration 270 nM, RXRa partner concentration 90 nM)
How it was run: as §1

[8] = tested on: PPARg:RXRa 30nM:10nM, anti-RXR (NR concentration 30 nM, RXRa partner concentration 10 nM)
How it was run: as §1

[9] = tested on: PPARg:RXRa 90nM:30nM, anti-RXR (NR concentration 90 nM, RXRa partner concentration 30 nM)
How it was run: as §1

[10] = tested on: PPARg:RXRa DBDmut IVT, anti-RXR (DBD mutation: RXRa K156A/R161A, NR concentration 270 nM, RXRa partner concentration 90 nM)
How it was run: as §1

[11] = tested on: PPARg:RXRa IVT, anti-PPARg (NR concentration 270 nM, RXRa partner concentration 90 nM)
How it was run: as §1

[12] = tested on: PPARg DBDmut:RXRa IVT, anti-PPARg (DBD mutation: PPARg1 K132A/R137A, NR concentration 270 nM, RXRa partner concentration 90 nM)
How it was run: as §1

[13] = tested on: PPARg DBDmut IVT, anti-PPARg (DBD mutation: PPARg1 K132A/R137A, NR concentration 270 nM)
How it was run: as §1

[14] = tested on: PPARg homodimer (NR concentration 180 nM)
How it was run: as §1

[15] = tested on: PXR:RXRa (NR concentration 270 nM, RXRa partner concentration 90 nM)
How it was run: as §1

[16] = tested on: PXR homodimer (NR concentration 270 nM)
How it was run: as §1

[17] = tested on: RARa:RXR (NR concentration 270 nM, RXRa partner concentration 90 nM)
How it was run: as §1

[18] = tested on: RARa homodimer (NR concentration 270 nM)
How it was run: as §1

[19] = tested on: RARb:RXRa (NR concentration 270 nM, RXRa partner concentration 90 nM)
How it was run: as §1

Row | Sequence | PBM binding z-score [1] | PBM binding z-score [2] | PBM binding z-score [3] | PBM binding z-score [4] | PBM binding z-score [5] | PBM binding z-score [6] | PBM binding z-score [7] | PBM binding z-score [8] | PBM binding z-score [9] | PBM binding z-score [10] | PBM binding z-score [11] | PBM binding z-score [12] | PBM binding z-score [13] | PBM binding z-score [14] | PBM binding z-score [15] | PBM binding z-score [16] | PBM binding z-score [17] | PBM binding z-score [18] | PBM binding z-score [19]
1 | CCTACTGGGCCATTCAGAGGTCATTGTTCATATG | 2.55 | 4.4 | 6.96 | 3.77 | 0.5 | 1.98 | 3.18 | 0.535 | 2.16 | 4.55 | 4.17 | 0.178 | -0.495 | 2.5 | 4.71 | 2.33 | 4.2 | 0.216 | 2.97
2 | GCTTACGGGTCAAAGGTTATAACATGAATAGAAT | 7.52 | 5.95 | 0.829 | 5.89 | 1.05 | 11.2 | 9.66 | 8.65 | 10.4 | 4.69 | 5.8 | 1.74 | 2.86 | 3.61 | 6.24 | 0.489 | 8.14 | 0.937 | 4.53
3 | CATACTAGGTCAAAGGTCAAAGTCGAGCCAACCA | 8.57 | 7.39 | 7.06 | 7.48 | 3.69 | 13.2 | 10.9 | 12.6 | 12.5 | 7.72 | 8.62 | 2.89 | 3.65 | 3.93 | 6.81 | 1.91 | 8.63 | 1.65 | 5.97
4 | TCATATAGGTAATAGGTGAAAGTCGGTGTGGTAA | 1.15 | 1.11 | 0.316 | 1.18 | 0.0131 | 6.6 | 6.84 | 6.19 | 7.27 | 4.73 | 4.33 | 0.889 | 1.42 | 1.61 | 0.866 | 0.435 | 1.56 | 1.65 | 0.581
5 | CCTAGCCGGCCAATCTGGGTCACTCAAGGCTTGA | 0.614 | 0.785 | 0.0438 | 1.02 | -0.78 | 1.68 | 2.15 | -0.425 | 1.27 | 3.39 | 4.68 | -0.873 | -0.666 | 0.858 | 1.03 | -0.396 | 2.24 | -0.278 | 1.4
6 | ACTAGTTGGTCAGCTGAGGTCACACTCAATTCGG | 3.79 | 3.19 | 2.29 | 3.64 | 0.527 | 1.23 | 1.94 | 0.159 | 1.26 | 1.55 | 2.58 | 0.716 | -0.0108 | 1.84 | 5.39 | 1.85 | 4.51 | 0.596 | 3.54
7 | TCTAGTTGGTCAAAGGTCTCACACTCGAAATGCG | 1.27 | 1.49 | 0.269 | 1.57 | 0.449 | 7.81 | 7.33 | 6.65 | 8.53 | 3.11 | 3.77 | 1.08 | 1.78 | 2.48 | 1.34 | 0.942 | 1.89 | 1.17 | 1.88
8 | AGAATGAGGTTAAGATTAGGGAAACAGAATACAT | 2.33 | 1.73 | 0.0443 | 1.78 | -0.185 | 2.52 | 2.36 | 0.986 | 1.91 | 2.37 | 2.53 | 0.926 | 1.13 | 1.38 | 1.24 | 0.222 | 2.11 | 1.36 | 1.91
9 | AGTCAAAGTTCAGCACGAGGTAACGTAAAGCACG | 4.45 | 4.19 | 1.47 | 2.23 | 0.567 | 4.88 | 5.1 | 2.2 | 4.2 | -0.116 | 2.28 | 0.538 | 0.124 | 1.92 | 3.35 | 1.01 | 3.13 | 1.12 | 4.66
10 | CAAACTAGGTCACCGTAAGGTCAAAGTCCGCATG | 6.58 | 6.1 | 5.47 | 5.55 | 1.46 | 9.41 | 7.89 | 5.84 | 7.64 | 8.08 | 9.03 | 2.73 | 1.86 | 6.09 | 6.21 | 2.62 | 7.31 | 1.95 | 5.57
11 | ACTTACGGGTCAACGGGGTTATAGCACGCGTATA | 6.95 | 4.81 | 0.682 | 5 | 0.93 | 6.4 | 5.83 | 2.51 | 4.14 | 3.04 | 4.81 | 1.21 | 1.3 | 2.83 | 5.57 | 2.28 | 5.87 | 0.668 | 4.47
12 | TAGCCTAGGTCATGCGGGCCAGTATAGTGTCGGC | 3.95 | 3.16 | 0.141 | 1.55 | -0.409 | 1.98 | 2.32 | -0.028 | 1.01 | 1.77 | 2.76 | -0.107 | -0.0866 | 0.667 | 1.37 | -0.724 | 2.44 | -0.846 | 3.66
13 | GGAACGAGCGCAAAGTTGATAGCATCTGTCGACG | -0.856 | -0.827 | -0.68 | -1.1 | -1.22 | 1.51 | 3.31 | 0.951 | 2.9 | -0.42 | -0.495 | -0.634 | -1.33 | -1.01 | -0.773 | -0.719 | -0.723 | -0.818 | -0.372
14 | TCTAGCAGGCCATAGGGTCACTCAAGAGGTACGG | 2.31 | 1.65 | -0.243 | 1.73 | -0.428 | 2.46 | 3.27 | 2.5 | 3.13 | 1.23 | 1.69 | -1.22 | -0.48 | 0.644 | 2.43 | -0.246 | 3.69 | 0.229 | 2.75
15 | TCTCGGAGGACACGAAGGTCAAAGCTTTCCAGAG | 2.68 | 2.91 | 2.05 | 2.91 | -0.25 | 1.14 | 2.53 | 2.73 | 2.51 | 1.76 | 1.71 | -0.973 | -1.26 | 1.25 | 3.68 | 2.71 | 3.62 | 0.304 | 3.66
